# Measured values from ChEMBL document CHEMBL4808148, “HDAC6 screening dataset using tau-based substrate in an enzymatic assay yields selective inhibitors and activators” (2021).
# Screen size: about 5,600 compounds; about 150 (2.7%) showed an effect of 50% or more. The sample as a whole holds a higher share of strong results than the screen did.
# Target: T1, Protein deacetylase HDAC6 (Homo sapiens) (UniProt Q9UBN7)
# T1 sequence (whole entry): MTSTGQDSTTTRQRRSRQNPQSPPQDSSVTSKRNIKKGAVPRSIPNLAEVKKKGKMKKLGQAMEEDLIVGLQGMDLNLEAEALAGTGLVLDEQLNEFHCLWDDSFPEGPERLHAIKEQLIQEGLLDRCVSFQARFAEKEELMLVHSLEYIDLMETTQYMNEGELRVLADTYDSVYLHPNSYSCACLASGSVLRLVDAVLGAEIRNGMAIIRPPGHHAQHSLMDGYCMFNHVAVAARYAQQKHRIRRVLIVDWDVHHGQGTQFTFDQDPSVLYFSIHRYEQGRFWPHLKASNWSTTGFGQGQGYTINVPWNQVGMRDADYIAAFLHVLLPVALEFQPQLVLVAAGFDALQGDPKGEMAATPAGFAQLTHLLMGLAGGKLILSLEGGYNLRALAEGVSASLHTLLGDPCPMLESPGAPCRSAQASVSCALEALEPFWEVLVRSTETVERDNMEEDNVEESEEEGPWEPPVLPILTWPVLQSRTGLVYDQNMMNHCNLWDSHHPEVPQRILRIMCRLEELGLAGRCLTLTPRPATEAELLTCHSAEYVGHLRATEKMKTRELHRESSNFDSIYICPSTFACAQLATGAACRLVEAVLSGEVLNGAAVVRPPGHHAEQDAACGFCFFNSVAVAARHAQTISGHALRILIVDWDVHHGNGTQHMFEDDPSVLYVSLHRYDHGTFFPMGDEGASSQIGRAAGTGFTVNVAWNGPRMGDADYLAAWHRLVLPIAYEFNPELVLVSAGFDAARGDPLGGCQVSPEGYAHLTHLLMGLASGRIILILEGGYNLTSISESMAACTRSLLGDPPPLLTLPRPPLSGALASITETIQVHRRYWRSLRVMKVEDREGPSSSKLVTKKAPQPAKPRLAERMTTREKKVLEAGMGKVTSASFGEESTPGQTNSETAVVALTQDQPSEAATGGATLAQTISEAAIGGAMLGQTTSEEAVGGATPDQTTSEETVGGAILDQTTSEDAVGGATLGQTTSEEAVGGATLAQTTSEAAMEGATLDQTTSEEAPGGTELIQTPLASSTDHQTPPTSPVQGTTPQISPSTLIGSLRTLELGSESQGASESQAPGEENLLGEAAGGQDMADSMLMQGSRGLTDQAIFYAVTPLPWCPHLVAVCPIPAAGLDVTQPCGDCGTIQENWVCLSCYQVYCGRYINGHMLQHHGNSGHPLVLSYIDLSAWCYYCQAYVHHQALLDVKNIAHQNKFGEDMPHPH
# Conditions: at 10 µM
row,Compound,inhibition [%]
1,CC1(C)OC[C@H](NC(=O)Nc2ccc(Br)cc2Br)[C@H](c2ccccc2)O1,-0.73
2,C[C@@]1(F)[C@H](O)[C@@H](CO)O[C@H]1n1ccc(N)nc1=O,-2.29
3,CC(C)Oc1ccc2c(=O)c(-c3ccccc3)coc2c1,-8.43
4,CN(C)c1ccc2c(c1)Sc1cc(N(C)C)ccc1N2,32.3
5,O=C1S/C(=C\c2ccc(OCc3cccc(B(O)O)c3)cc2)C(=O)N1Cc1ccc(F)cc1,8.15
6,CSc1nc(-c2ccc(F)cc2)c(-c2ccnc(NC(C)c3ccccc3)c2)[nH]1 (stereo not given),-0.06
7,Nc1ccc(-c2nc3ccc(-c4nc5ccc(N)cc5[nH]4)cc3[nH]2)cc1,0.97
8,O=C(O)CCCCCCCCC(=O)O,0.43
9,CCCCCCCCCCCCCCCCCCCCCC(=O)Nc1ccn([C@@H]2O[C@H](CO)[C@@H](O)[C@@H]2O)c(=O)n1,-7.93
10,CNc1cc(OC)c(C(=O)N[C@@H]2CCN(Cc3ccccc3)[C@@H]2C)cc1Cl.CNc1cc(OC)c(C(=O)N[C@H]2CCN(Cc3ccccc3)[C@H]2C)cc1Cl,7.84
11,CCCC[C@@H](NC(=O)[C@@H](Cc1cn(C(=O)OC)c2ccccc12)NC(=O)[C@H](CC(C)(C)C)NC(=O)N1[C@H](C)CCC[C@@H]1C)C(=O)O,-9.33
12,Clc1cccc(Cl)c1CSc1nnc(-c2cnccn2)s1,5.02
13,CC(C)(Sc1ccncc1-c1ccc(C#N)c2ccccc12)C(=O)O,2.75
14,Cc1ccc(OCCSc2ncccn2)c(Br)c1,77.5
15,COc1ccc(-c2coc3cc(O)cc(O)c3c2=O)cc1,63.1
16,O=C(c1ccccc1)c1ccc2n1CCC2C(=O)O (stereo not given),75.8
17,Cc1cc2ncc(C(=O)NCC(C)(C)NCC(=O)N3CCC[C@H]3C#N)cn2n1,2.17
18,C#Cc1cccc(Nc2ncnc3cc(OCCOC)c(OCCOC)cc23)c1,1.06
19,CCCCCCOc1cc2c(cc1N(C)c1ncc(C(=O)O)cn1)C(C)(C)CCC2(C)C,0.82
20,CC(C)(C)c1cc(C(=O)/C=C/c2ccc(C(=O)O)cc2)cc(C(C)(C)C)c1,2.42
21,O=S(=O)(NCCCCCCc1ccccc1)c1cccc2c(Cl)cccc12,-3.75
22,CC(=O)NC[C@H]1CN(c2ccc(-c3ccc(CNCc4cnn[nH]4)cc3)c(F)c2)C(=O)O1,0.09

row,Compound,inhibition [%]
1,O=c1cc(-c2ccccc2)oc2cc(O)c(O)c(O)c12,75.1
2,O=C(NCc1ccc(F)cc1)N1CCN2C(=O)OC(c3ccccc3)(c3ccccc3)C2C1 (stereo not given),-3.2
3,Cc1cc(/C(=C\Nc2ccc(Cl)cc2)C(=O)Nc2ccc(Cl)cc2)on1,-2.63
4,Cc1cc(OCC(=O)O)cc(C)c1Cc1ccc(O)c(C(C)C)c1,-5.84
5,Cc1ccc(S(=O)(=O)OCC(=O)Nc2ccc(C(=O)O)c(O)c2)cc1,-5.6
6,O=C1Nc2cc(Br)ccc2/C1=C1/Nc2ccccc2/C1=N\O,2.55
7,NCCNS(=O)(=O)c1ccc(Cl)c2ccncc12,-2.71
8,c1ccc(Cn2c(N3CCNCC3)nc3ccccc32)cc1,-7.7
9,OC(c1ccc(-c2ccc(CN3CCN(Cc4ccncc4)CC3)cc2)c(F)c1)(C(F)(F)F)C(F)(F)F,-2.34
10,O=C1COc2nccc(-c3ccccc3F)c2CN1Cc1cc(C(F)(F)F)cc(C(F)(F)F)c1,-5.84
11,Oc1cccc(-c2c3nc(c(-c4cccc(O)c4)c4ccc([nH]4)c(-c4cccc(O)c4)c4nc(c(-c5cccc(O)c5)c5ccc2[nH]5)CC4)C=C3)c1,2.63
12,CCc1c(C(=O)Nc2cc(S(=O)(=O)N(CC)CC)ccc2O)[nH]c(C)c1C(C)=O,-2.94
13,N#CCNC(=O)c1ccc(-c2ccnc(Nc3ccc(N4CCOCC4)cc3)n2)cc1,-5.68
14,O=C(O)COc1ccc(/C=C2\SC(=O)NC2=O)cc1,95
15,CCC[C@@]1(CCc2ccccc2)CC(O)=C([C@H](CC)c2cccc(NS(=O)(=O)c3ccc(C(F)(F)F)cn3)c2)C(=O)O1,-1.6
16,COC(=O)[C@H](CC(C)C)NC(=O)c1ccc(NC[C@@H](N)CS)cc1-c1cccc2ccccc12,3.13
17,C[C@H](NCc1ccc(OCc2ccccc2F)cc1)C(N)=O,69.9
18,O=C(c1ccc(CN2CCOCC2)cc1)N1CCN(C2CC2)CC1,4.17
19,CCOc1ccc(-c2ccc(Cn3c(CC(C)(C)C(=O)O)c(SC(C)(C)C)c4cc(OCc5ccc(C)cn5)ccc43)cc2)cn1,-4.44
20,C/C(=N\c1ccccc1N)c1c(C)cc(=O)n(O)c1O,2.45
21,C=Cc1c(C)c2cc3nc(c(CC(=O)O)c4[nH]c(cc5nc(cc1[nH]2)C(C)=C5CC)c(C)c4C(=O)O)C(CCC(=O)O)C3C (stereo not given),8.5
22,Nc1n[nH]c2nc3ccccc3nc12,33.5

row,Compound,inhibition [%]
1,CN[C@H](CNC(=O)N1CCC[C@@H]([C@@H](OCCNC(=O)OC)c2cccc(Cl)c2)C1)C[C@H]1CCCOC1,8.55
2,O=C(CC(c1ccccc1)c1ccccc1)N1CCN(C(c2ccccc2)c2ccccc2)CC1,-2.23
3,CC(C(=O)O)c1ccc(N2Cc3ccccc3C2=O)cc1 (stereo not given),82.1
4,N#C/C(=C\c1ccc(O)c(O)c1)C(=O)NCc1ccccc1,54.9
5,CC1=NN(c2ccccc2)C(=O)C1,-3.47
6,COc1ccc(-c2nc(N3CCOCC3)c3sc(CN(C)c4ncc(C(=O)NO)cn4)cc3n2)cn1,97.1
7,CCOC(=O)c1ccc(OC(=O)CCCCCNC(=N)N)cc1,22.4
8,CCC(CC)Nc1nc(C)c(-c2ccc(OC(F)(F)F)cc2OC)nc1OC,-3.03
9,CC(C)Cc1ccc([C@@H](C)C(=O)NS(C)(=O)=O)cc1,-2.75
10,O=C(Nc1cc2cc[nH]c2cn1)c1ccccc1,97.7
11,COc1cc2ncnc(Nc3cccc(Br)c3)c2cc1OC,-6.11
12,O=C(NO)c1ccc2[nH]c(=O)c(CCCc3ccccc3)nc2c1,97.8
13,CC(C)(C)/[N+]([O-])=C/c1ccc(S(=O)(=O)O)cc1S(=O)(=O)O,-5.01
14,O=C(O)CCCN1C(=O)c2cccc3cccc(c23)C1=O,-1.41
15,Clc1ccc2c(N3CCN(CCCN4CCN(c5ccnc6cc(Cl)ccc56)CC4)CC3)ccnc2c1,-8.35
16,C=C1C(=O)[C@@]23C(CC[C@@H]1[C@H]2O)[C@@]12CO[C@]3(O)[C@@H](O)[C@@H]1C(C)(C)CC[C@@H]2O (stereo not given in full),-6.66
17,O=C1NC(=O)/C(=C/c2ccc3c(c2)OC(F)(F)O3)S1,-1.91
18,CCCCNc1ncc2c(-c3ccc(CN4CCN(C)CC4)cc3)cn([C@H]3CC[C@H](O)CC3)c2n1,5.61
19,O=C(O)CCCCCCCC(=O)O,0.37
20,Oc1ccc(/C=C/c2cc(O)cc(O)c2)cc1,85.4
21,CCN(c1ccccc1)c1cc(NC)[n+](C)c(C)n1,-1.77
22,O=c1cc(-c2ccc(O)cc2)oc2cc(O)cc(O)c12,66.2

row,Compound,inhibition [%]
1,COC(=O)[C@H](Cc1cccc(C(=N)N)c1)[C@@H](C)NC(=O)c1ccc(-c2cc[n+]([O-])cc2)cc1,-6.46
2,CCS(=O)(=O)c1ccc2oc(-c3ccc4ccccc4c3)nc2c1,37.2
3,COc1ccc(OCC2c3cc(OC)c(OC)cc3CCN2C(=O)c2cccc(Cl)c2)cc1 (stereo not given),-0.3
4,Cc1cc(O)c2c(=O)c3c(O)cc(O)c4c5c(O)cc(O)c6c(=O)c7c(O)cc(C)c8c1c2c(c34)c(c78)c65,22.2
5,NS(=O)(=O)c1ccc(S(=O)(=O)Nc2cccc3c(Cl)c[nH]c23)cc1,79.5
6,O=C1c2ccccc2C(=O)C1c1ccc(Br)cc1,86.8
7,N#Cc1c(N)nc(SCc2csc(-c3ccc(Cl)cc3)n2)c(C#N)c1-c1ccc(OCCO)cc1,2.06
8,CCOC(=O)c1cc2ccc(O)cc2oc1=O,86.3
9,Cc1ccc(CCCO)c(NCc2ccc3nc(NCCCN4CCOCC4)n(Cc4nc(C)ccc4O)c3c2)c1,-5.63
10,COc1cc(/C=C/c2ccc(O)cc2)cc(OC)c1,-1.8
11,C[C@@H]1O[C@@]2(CS1)CN1CCC2CC1.C[C@H]1O[C@]2(CS1)CN1CCC2CC1,-5.94
12,NC(Cn1ccc(=O)n(Cc2ccccc2C(=O)O)c1=O)C(=O)O (stereo not given),-9.78
13,O=c1c2ccccc2nc2n1CCc1c-2[nH]c2ccccc12,7.17
14,CC(C)(N)c1cc(C(=O)N[C@@H]2CCc3ccc(Oc4ccnc5c4CCC(=O)N5)cc3C2)cc(C(F)(F)F)c1,-1.36
15,COc1ccc(O)cc1,1.74
16,CCCn1c(=O)[nH]c2nc(-c3ccc(S(=O)(=O)O)cc3)[nH]c2c1=O,1.08
17,CC(C)(C)C1CCc2c(sc(NC(=O)c3ccco3)c2C(=O)O)C1 (stereo not given),-1.94
18,FC(F)(F)c1ccc(Nc2ncnc3cc(-c4ncccc4C(F)(F)F)ccc23)cc1,6.46
19,CNCCCC1(c2ccccc2)OC(C)(C)c2ccccc21 (stereo not given),-1.2
20,c1ccc(NCc2ccc(CNc3ccccn3)cc2)nc1,91.6
21,COc1ccc(C2C(=O)c3ccccc3C2=O)cc1,97.2
22,O=C(Nc1ccc(F)cc1)N1CCc2ccccc2C1c1ccc(C(F)(F)F)cc1 (stereo not given),-5.96

row,Compound,inhibition [%]
1,CCCCc1nc2cc(/C=C/C(=O)NO)ccc2n1CCN(CC)CC,97.3
2,O=C(O)/C=C/c1ccc(O)cc1,-0.48
3,COc1cc(C(C)=O)ccc1O,4.49
4,COc1cccc(-c2ccc(NC(=O)C3=C(C(=O)O)CCC3)c(F)c2)c1,94
5,Cc1cc(NC(=O)NCCN2CCC(O)(Cc3ccccc3)CC2)c2ccccc2n1,-3.32
6,CN(C)c1ccc(/C=C2\C(=O)Nc3ccccc32)cc1,96.3
7,COc1cc(C[C@@H](CO[C@@H]2O[C@H](CO)[C@@H](O)[C@H](O)[C@H]2O)[C@H](CO[C@@H]2O[C@H](CO)[C@@H](O)[C@H](O)[C@H]2O)Cc2ccc(O)c(OC)c2)ccc1O,-3.26
8,CC[C@H](CC[C@@H](C)[C@H]1CC[C@H]2[C@@H]3CC=C4C[C@@H](O[C@@H]5O[C@H](CO)[C@@H](O)[C@H](O)[C@H]5O)CC[C@]4(C)[C@H]3CC[C@]12C)C(C)C,2.47
9,CC(=O)Nc1ccc(CC(=O)O)cc1,-5.64
10,c1ccc(-c2ccc(CNc3nc(-c4ccccn4)nnc3-c3ccccc3)cc2)cc1,6.43
11,CCOC(=O)c1c(C)n(C)c2ccc(O)cc12,0.03
12,Cn1cc(C2=C(c3cn(CCCSC(=N)N)c4ccccc34)C(=O)NC2=O)c2ccccc21,-0.14
13,CC(C)=CCC[C@](C)(O)[C@H]1CC[C@]2(C)[C@@H]1[C@H](O)C[C@@H]1[C@@]3(C)CC[C@H](O)C(C)(C)[C@@H]3[C@@H](O)C[C@]12C,-3.01
14,COc1ccc([C@@H]2CC(=O)c3c(O)cc(O)cc3O2)cc1O,31.5
15,CCCCC1OC(=O)c2ccccc21 (stereo not given),4.45
16,NC1(C(=O)N[C@@H](CCO)c2ccc(Cl)cc2)CCN(c2nc[nH]c3nccc2-3)CC1,5
17,Nc1ccn([C@@H]2O[C@@](CO)(CCl)[C@@H](O)[C@H]2F)c(=O)n1,-1.66
18,COC(=O)c1ccccc1NC(=O)c1ccc(F)cc1,0.65
19,O=c1c(O[C@@H]2O[C@H](CO)[C@H](O)[C@H](O)[C@H]2O)c(-c2ccc(O)c(O)c2)oc2cc(O)cc(O)c12,11.7
20,O=C1Nc2ccccc2C2=NC(CN3CCN(c4ccccc4)CC3)CN12 (stereo not given),-3.43
21,COc1ccc(-c2cc(=O)c3c(O)c(OC)c(O)cc3o2)cc1OC,58.5
22,O=C(NC1CC1)c1cc(-c2cccs2)on1,60.8
